# DRD3 antagonist – qHTS of D3 Dopamine Receptor Antagonist: qHTS. D(3) dopamine receptor (Homo sapiens), P35462. D3R cells, DiscoveRx beta-arrestin luminescence, antagonist mode; active compounds read low. max response, negative = inhibition, %. 2.5% of 360,000 active; in the data active = max response below about -50%; inconclusive = no clear call, values can overlap the other calls; also: % is scaled to controls: 0 for no effect and ±100 for the full control effect
# Target sequence (P35462 whole entry, looked up): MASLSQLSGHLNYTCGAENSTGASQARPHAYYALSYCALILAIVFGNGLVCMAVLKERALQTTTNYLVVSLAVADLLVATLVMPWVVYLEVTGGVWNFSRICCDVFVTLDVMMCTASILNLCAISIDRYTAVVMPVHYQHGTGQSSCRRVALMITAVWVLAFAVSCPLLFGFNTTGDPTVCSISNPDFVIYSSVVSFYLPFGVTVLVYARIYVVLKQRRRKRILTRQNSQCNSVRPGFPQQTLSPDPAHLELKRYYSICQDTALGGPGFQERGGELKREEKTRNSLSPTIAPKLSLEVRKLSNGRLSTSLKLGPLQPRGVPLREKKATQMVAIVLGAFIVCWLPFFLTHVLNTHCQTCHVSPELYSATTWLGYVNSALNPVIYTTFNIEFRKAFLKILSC
#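 Cells plated overnight at 1500 cells/well, then exposed to library compounds with dopamine controls for 90 minutes at 37 degrees C. DiscoveRx reagent added for 30–60 minutes at room temperature; luminescence read, quantitative HTS format.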
# ATXN2 expr inh – Primary qHTS for Inhibitors of ATXN expression | HEK-293 ATXN2-luciferase reporter, luminescence, 24 h | 0.72% of 360,000 active | AID 1745845, 2022 | Potency, µM (highest dose often 57 µM), for inactives: at the top dose activity change, negative = inhibition, most hits filed as inhibitors; also: potency is read from the fitted curve at half-maximal effect; % is scaled to controls: 0 for no effect and ±100 for the full control effect; nearly all actives have a fitted effect of over 55% in size
#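 qHTS (up to 57 uM final) was run with 24 h compound exposure of reporter cells at 37 °C. Each well was multiplexed: SteadyGlo luminescence measured ATXN2-luciferase expression after a fluorogenic Gly-Phe-AFC viability readout (25 uM final).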
# HepG2 tox-1 – qHTS for Inhibitors of TGF-b: Cytotox Counterscreen. HepG2 CAGA-GFP viability, ATP luminescence, 18 h. Potency, µM (titrated, usually from 46.1 µM), inactives show at the top dose activity change, negative = cytotoxicity, hits mostly cytotoxic. 0.76% of 410,000 active. AID 588856, 2011; also: potency is read from the fitted curve at half-maximal effect
#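 CellTiter-Glo luminescence gave cytotoxicity after 18 hours at 37 degrees C. The cells were HepG2 CAGA-GFP in 1% FBS DMEM, stimulated with 500 pg/mL TGF-beta after compound addition. %Activity was normalised to no-cell wells (complete cell-killing) and DMSO (no toxicity), and curves were fitted and classified.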
# S2 tox – Viability Counterscreen for Primary qHTS for Inhibitors of ATXN expression; S2 cells (HEK-293 line with an ATXN2-luciferase reporter) viability, CellTiter-Fluor protease fluorescence, 24 h; Potency, µM (titrated, usually from 56.7 µM), most hits filed as cytotoxic; 0.49% of 400,000 active; AID 651635, 2014; also: potency is read from the fitted curve at half-maximal effect; nearly all actives have a fitted effect of over 40% in size
# TGFb SMAD3 inh – qHTS for Inhibitors of TGF-b; 1.2% of 410,000 active; Potency, µM (series often up to 46.1 µM), for inactives: at the highest dose activity, negative = inhibition, most hits filed as inhibitors; HepG2 CAGA-GFP TGF-b/SMAD3 reporter, GFP fluorescence, 18 h; TGF-beta stimulated, 500 pg/mL final; also: potency is read from the fitted curve at half-maximal effect; % is scaled to controls: 0 for no effect and ±100 for the full control effect; nearly all actives have a fitted effect of over 65% in size
#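 GFP signal (ex488/em500-530) from TGF-beta-stimulated HEPG2 CAGA-GFP cells, 500 pg/mL final, 18 h at 37 degrees C in DMEM plus 1% FBS, normalized to unstimulated and DMSO-stimulated controls.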
# D3 ag – qHTS of D3 Dopamine Receptor Agonist: qHTS | max activation, % | D(3) dopamine receptor (Homo sapiens), P35462 | 0.58% of 410,000 active | D3R DiscoveRx beta-arrestin cells, luminescence, 90 min | AID 652048, 2013; in the data active = max activation above about 30%; also: 0% is about no effect
#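 Agonist mode: compounds and dopamine controls were applied to plated cells for 90 min at 37 degrees C after an overnight attachment at 1500 cells/well. Luminescent read-out followed 30 - 60 minutes at room temperature with DiscoveRx detection reagent.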
# TGFb CAGA inh – qHTS for Inhibitors of TGF-b: Confirmation of Cherry Picks; shares compounds with TGFb SMAD3 inh; HepG2 CAGA-GFP TGF-b reporter, GFP fluorescence, 18 h; cells stimulated with TGF-beta, 500 pg/mL; Potency, µM (top dose mostly 46.1 µM), inactives show top-dose activity, negative = inhibition, most hits filed as inhibitors; 63% of 1,600 active; also: potency is read from the fitted curve at half-maximal effect; % is scaled to controls: 0 for no effect and ±100 for the full control effect; nearly all actives have a fitted effect of over 65% in size
# HepG2 tox-2 – qHTS for Inhibitors of TGF-b: Cytotox Counterscreen for Cherry Picks. shares compounds with TGFb SMAD3 inh. Potency, µM (series often up to 46.1 µM), inactives show top-dose activity, negative = cytotoxicity, most hits filed as inhibitors. HepG2 CAGA-GFP viability, ATP luminescence, 18 h; cells stimulated with TGF-beta, 500 pg/mL. 27% of 1,600 active; also: potency is read from the fitted curve at half-maximal effect; % is scaled to controls: 0 for no effect and ±100 for the full control effect; nearly all actives have a fitted effect of over 70% in size
# TGFb CCL64 inh – qHTS for Inhibitors of TGF-b: CCL64 Cells Orthogonal Assay for Cherry Picks | shares compounds with TGFb SMAD3 inh | CCL64 CAGA-GFP reporter, TGF-b stimulated, GFP fluorescence, 18 h | Potency, µM (series often up to 46.1 µM), without a hit: at the top dose activity, negative = inhibition, usual class: inhibitors | 41% of 1,600 active | AID 720536, 2013; also: potency is read from the fitted curve at half-maximal effect; nearly all actives have a fitted effect of over 65% in size
# TGFb COP inh – qHTS for Inhibitors of TGF-b: Hit Validation in HepG2 Cells using COP promoter; shares compounds with TGFb SMAD3 inh; HepG2 COP-GFP TGF-b reporter, GFP fluorescence, 18 h; cells stimulated by added recombinant TGF-beta; Potency, µM (highest dose often 46.1 µM), for inactives: at the highest dose activity, negative = inhibition, actives largely listed as inhibitors; 3% of 1,600 active; AID 720537, 2013; also: potency is read from the fitted curve at half-maximal effect; nearly all actives have a fitted effect of over 70% in size
# * = called active by the depositor; i = inactive; ? = inconclusive; / = no result given; [ ] = another dose, or the depositor's remark. Only some compounds are listed: those with a hit (about 4.7% of all), similar ones and a draw of the others. Unless noted, calls follow the shape of the dose curve; as a rule, active = well fitted curve in the direction sought with a large enough effect; inconclusive = small, poorly fitted or top-dose-only effect, or another doubt; inactive = no such curve, though single readings can be large; an effect the other way counts as inactive or inconclusive.
SMILES,DRD3 antagonist,ATXN2 expr inh,HepG2 tox-1,S2 tox,TGFb SMAD3 inh,D3 ag,TGFb CAGA inh,HepG2 tox-2,TGFb CCL64 inh,TGFb COP inh
Cc1ccc(NC(=O)C(Nc2ccccc2)c2ccccc2)cc1 (centres undefined),1.4,-15.3%,-8.1%,i,-10.0%,-4.2,/,/,/,/
Cc1cccc(-c2nc(Nc3ccc(N4CCOCC4)cc3)c3ccccc3n2)c1,7.9,3.2%,0.3%,?,0.0%,-1.4,/,/,/,/
O=C(NC(=S)Nc1cccc(Cl)c1Cl)C1CC1,-21.4,43.2%,-24.3%,i,1.26µM*,-8.3,1.84µM*,3.66µM*,14.6µM*,63.0%
CC(C)N(C(=O)[C@H]1CC(CC(=O)NCCc2ccccn2)C(=O)N2CCc3c([nH]c4ccccc34)[C@]12C)C(C)C (some centres undefined),?,-4.4%,-23.3%,i,?,0.0,/,/,/,/
COc1ccccc1-n1cnc2cc(NCc3ccco3)ccc21,-10.2,16.6%,-1.8%,?,8.91µM*,-5.7,13µM*,-3.7%,20.6µM*,-19.5%
CN=c1sc2c(n1C)C(=O)c1ccccc1C2=O,-14.1,?,2.24µM*,/,1.41µM*,-9.8,1.84µM*,2.59µM*,5.17µM*,4.61µM*
Cc1noc(C)c1COc1ccccc1C(=O)N(C)Cc1ccc(C(C)(C)C)cc1,0.5,/,-26.5%,i,11.2µM*,-2.2,16.4µM*,?,?,43.9%
CC(Oc1ccccc1)C(=O)Nc1ccc(NC(=O)c2ccccc2)cc1 (centres undefined),?,-10.7%,0.8%,i,0.0%,-7.6,/,/,/,/
Cc1cccc(C(=O)Nc2c(C(=O)NCc3ccc(Cl)cc3)sc3nc(C)cc(C)c23)c1,/,/,-48.4%,/,?,-5.7,/,/,/,/
CC(C)C[C@@H]1NC(=O)[C@H](Cc2ccccc2)N(C)C(=O)[C@H](C)NC(=O)c2ccccc2NC(=O)[C@H](Cc2ccc(O)cc2)N(C)C1=O,49.5,?,-18.6%,i,-9.2%,-1.6,/,/,/,/
COC(CN1CCc2c(C)nc3c(C#N)cnn3c21)OC,-2.9,-5.0%,-4.8%,i,3.8%,6.7,/,/,/,/
Cc1ccc2c(c1)COc1c3ccc(C(=O)NCC4CC4)cc3nn1-2,-11.8,?,-14.2%,?,?,6.8,/,/,/,/
CC(C)(C)NS(=O)(=O)c1cccc(S(=O)(=O)c2cccc(S(=O)(=O)NC(C)(C)C)c2)c1,-122.5*,-21.4%,-10.7%,i,12.6µM*,-9.7,14.6µM*,?,-23.4%,10.9%
COC(=O)c1c(NC(=O)C(C)(C)C)sc2c1C(C(=O)OC)CC2 (centres undefined),9.9,-13.0%,-0.1%,i,4.5%,0.6,/,/,/,/
COc1cc(-c2noc(C)c2/C=C/c2cccc([N+](=O)[O-])c2)cc(OC)c1OC,-8.3,?,-19.1%,?,12.6µM*,-5.2,?,-27.5%,?,-10.7%
O=c1cc(NS(=O)(=O)c2ccccc2)nc(SCc2ccc(Cl)cc2)[nH]1,8.7,3.1%,-49.8%,?,3.98µM*,9.7,?,-23.9%,18.4µM*,4.2%
Cc1onc(-c2ccccc2Cl)c1C(=O)Nc1cccc(-c2cn3cccnc3n2)c1,21.9,-10.2%,0.0%,i,?,12.7,?,7.9%,-28.8%,0.9%
O=C(COC(=O)CC(c1ccccc1)c1ccccc1)NCc1ccc(Cl)cc1,17.1,-19.4%,-7.1%,i,11.2µM*,6.3,?,?,?,26.8%
Cc1cccc(C)c1NC(=S)NNc1ncc(C(F)(F)F)cc1Cl,7.2,-0.4%,-8.8%,i,-15.9%,-1.9,/,/,/,/
COc1ccccc1Cc1c(-c2ccco2)nc2c(C)cc(Br)cn12,-92.4*,8.91µM*,-86.9%,?,8.91µM*,-16.5,7.31µM*,9.2µM*,4.61µM*,?
O=C(NNC(=S)Nc1cccc(C(F)(F)F)c1)c1ccc(Cl)cc1Cl,-9.4,-23.1%,-57.3%,i,?,9.6,/,/,/,/
COCCn1c(SCC(=O)c2c[nH]c3ccccc23)nc2cc(C(=O)NCC(C)C)ccc2c1=O,/,16.0%,-13.3%,i,-22.2%,6.0,/,/,/,/
CC(=O)N1CCN(/[N+]([O-])=N/Oc2ccc([N+](=O)[O-])cc2[N+](=O)[O-])CC1,/,/,-98.4%,/,?,/,/,/,/,/
CC1CCN(c2nc(-c3ccc(C(C)(C)C)cc3)nc3ccccc23)CC1,/,141.8%,-5.7%,i,15.0%,-8.4,/,/,/,/
Cc1cc(NC(=O)CS(=O)(=O)c2cn(Cc3cccc(Cl)c3)c3ccccc23)no1,-29.0,0.0%,3.5%,?,17.8µM*,-4.9,11.6µM*,-11.3%,-23.3%,20.7%
SMILES,DRD3 antagonist,ATXN2 expr inh,HepG2 tox-1,S2 tox,TGFb SMAD3 inh,D3 ag,TGFb CAGA inh,HepG2 tox-2,TGFb CCL64 inh,TGFb COP inh
O=C(c1cccnc1)N1CCN(Cc2cccc(Br)c2)CC1,-27.0,6.0%,-5.0%,i,-18.9%,-20.4,/,/,/,/
Cc1ccc(Cl)cc1N1CCN(C(=S)NCc2ccco2)CC1,-27.9,-20.1%,-18.8%,i,15.8µM*,-11.3,16.4µM*,?,?,37.6%
O=S(Cc1ccc(Br)cc1)Cc1nnc(SCc2c(F)cccc2Cl)n1-c1ccccc1 (centres undefined),?,-9.3%,-13.1%,i,?,-2.2,11.6µM*,?,14.6µM*,40.3%
COc1ccc(NS(=O)(=O)c2cc(NC(=O)CNC(=O)c3cccc(OC)c3)ccc2C)cc1,15.0,5.2%,6.6%,i,?,-4.4,?,-8.1%,?,-1.1%
COc1ccc(C2=NNC(=Nc3cc(S(=O)(=O)N(C)C)ccc3C)SC2)c(OC)c1,11.3,/,-29.9%,?,?,12.4,?,?,?,27.8%
Cc1cccc(C)c1NC(=O)NC1(C(=O)N2CCN3CCCC3C2)CCCCC1 (centres undefined),4.2,7.7%,5.0%,i,27.8%,4.5,/,/,/,/
O=C(CS(=O)c1ccccc1[N+](=O)[O-])Oc1ccc(Br)cc1 (centres undefined),5.9,-0.6%,-14.9%,i,-13.2%,4.6,/,/,/,/
